High-throughput results as filed in PubChem.
The list is not random: actives were taken first. Their share in the collection is about 7.8%.
LASV entry inh: inhibitors of Lassa virus binding or cell entry. 1.2% of 300,000 active. AID 540256. Potency, µM (titrated, usually from 37.9 µM), for the others: at the highest dose activity change, negative = inhibition, most hits filed as inhibitors. Lassa virus pseudotype entry inhibition, cell reporter; calls by dose curve; tested in HEK293 cells; further: potency means the concentration at half of the fitted maximal effect; nearly all actives have a fitted effect of over 50% in size
MARV entry inh: Marburg virus entry inhibition | Marburg virus pseudotyped entry inhibition, cell reporter | Potency, µM (doses to about 37.8 µM), for inactives: at the top dose activity change, negative = inhibition, hits mostly inhibitors | 1.8% of 300,000 active | AID 540276; calls by dose curve; tested in HEK293 cells; further: potency means the concentration at half of the fitted maximal effect
HCV inh: inhibitors of hepatitis C virus infection. Huh7.5.1 HCVcc-Cre infection, luciferase reporter, 44 h. 3.4% of 340,000 active. Potency, µM (doses to about 41.8 µM), for inactives: at the highest dose activity change, negative = inhibition, actives largely listed as inhibitors. AID 651820; active means well fitted inhibition curve with a large enough effect; inconclusive means small, poorly fitted or top-dose-only effect, or another doubt; inactive means no such curve, though single readings can be large or run the other way; further: potency means the concentration at half of the fitted maximal effect
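Cells (1,000/well) were plated 4 h before compound, then infected with HCVcc-Cre virus (~0.5 moi). After 44 h further culture, infection was read as luciferase luminescence following a 15 min substrate incubation at room temperature.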
HCMV antiviral: human cytomegalovirus inhibition | 4.5% of 410,000 active | AID 1259415 | HFF cells, HCMV-luciferase reporter, 72 h; active compounds read low | activity change, negative = inhibition, % at 57.5 µM; in the data active means activity change below about -60%; inconclusive means no clear call, values can overlap the other calls; inactive means above about -39%
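Inhibition of viral replication was scored as loss of reporter luminescence in HFFs infected with HCMV-luciferase (MOI 1 PFU/cell) for 72 h; compounds tested at 2 doses, normalized to buffer and Salinomycin controls.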
Vaccinia Venus: inhibitors of vaccinia virus (Venus reporter). 0.46% of 330,000 active. Potency, µM (top dose mostly 36.5 µM), inactives show at the highest dose activity change, negative = inhibition, usual class: inhibitors. AID 720580. Vaccinia virus Venus reporter expression, fluorescence; calls by dose curve; tested in A549 cells; further: potency means the concentration at half of the fitted maximal effect; nearly all actives have a fitted effect of over 30% in size
VACV mCherry inh: vaccinia inhibition (mCherry reporter); Vaccinia virus mCherry reporter infection, fluorescence; Potency, µM (highest dose often 36.5 µM), without a hit: top-dose activity change, negative = inhibition, hits mostly inhibitors; 0.63% of 310,000 active; AID 720579; calls by dose curve; tested in A549 cells; further: potency means the concentration at half of the fitted maximal effect; nearly all actives have a fitted effect of over 35% in size
Starred values were filed as active, the others as inactive; i = inactive; ? = inconclusive; . = no result given; [ ] = remark or other dose. On the % scale 0 is the no-effect control and ±100 the full control effect.

SMILES	LASV entry inh	MARV entry inh	HCV inh	HCMV antiviral	Vaccinia Venus	VACV mCherry inh
FC(F)(F)c1ccc(N2CCOCC2)c(Nc2nc3ccccc3n3cnnc23)c1	?	4.11µM*	?	25.2	.	.
CC(C)OCCCNC(=O)CN1C(=O)c2ccccc2Sc2ncccc21	3.6%[46.1 µM]	.	.	-22.7	-2.0%	i
NS(=O)(=O)c1ccc(NC(=O)c2ccc(S(=O)(=O)N3CCc4ccccc43)cc2)cc1	.	.	?	2.3	?	?
CCN1CCN(CC(=O)Nc2sc3c(c2C#N)CCC(C)C3)CC1 (stereo not drawn)	6.4%	?	35.5µM*	-38.6	-17.5%	-2.7%
O=C(O)c1cc(N2N=C(C(F)(F)F)/C(=C/C=C/c3ccco3)C2=O)ccc1Cl	-10.8%	?	-13.7%	-90.4*	18.1%	1.8%
Cc1ccc(C)c(Nc2nnc(-c3ccc(C)c(S(=O)(=O)NCC4CCCO4)c3)c3ccccc23)c1 (stereo not drawn)	-15.5%[46.1 µM]	?	.	-103.8*	-13.8%	-12.3%
COc1cccc(N/C(SCc2cccc([N+](=O)[O-])c2)=C(/C#N)C(N)=O)c1	?	?	-15.4%	-2.3	-6.9%	3.9%
Cc1ccc(-c2csc3ncnc(Nc4ccc(N5CCOCC5)cc4)c23)cc1	12.6µM*	?	?	-89.5*	-21.5%	-11.2%
CC(=O)NCCCc1ccc(C(=O)COC(=O)CNC(=O)c2ccc3ccccc3c2)cc1	.	.	.	.	-9.4%	-5.6%
Cc1nn2c(Nc3ccc(F)cc3)c3c(nc2c1-c1ccccc1)CCC3	-3.3%	-1.1%	19.9%	-35.6	-7.1%	-15.2%
OC[C@@H]1CN(Cc2ccc(-c3ccccc3)cc2)C[C@H](n2cnc3c(NC4CCC4)ncnc32)O1	.	.	.	-87.7*	-23.3%	-21.1%
Fc1ccc(C(OCCN2CCN(CCCc3ccccc3)CC2)c2ccc(F)cc2)cc1	3.66µM*	7.08µM*	.	-98.9*	.	.
C=C(C(=O)c1ccccc1)C(c1ccccc1)C(C)C(=O)c1ccccc1 (stereo not drawn)	?	?	4.3%	-88.8*	?	?
Cc1ccc(NC2(c3nnnn3-c3c(C)cccc3C)CCCCC2)cc1	?	?	?	-74.1*	-14.9%	-17.8%
O=C(Nc1ccc(C(=O)OC[C@@H]2CCCN3CCCC[C@H]23)cc1)c1cccc(Br)c1	-6.5%	9.2µM*	11.2µM*	-4.5	?	-1.0%
N/N=C(/C(=O)N1CCN(c2ccccn2)CC1)c1ccccc1I	.	.	.	-1.4	.	.
Cc1csc(N/N=C/c2c(F)cccc2Cl)n1	8.2%	15.0%	2.9%	49.1	5.01µM*	3.55µM*
C#CCn1c(=NC(=O)c2cccs2)sc2cccc(OC)c21	.	.	?	-97.7*	-17.8%	-0.6%
O=C(COc1ccccc1C(=O)OCC(=O)N1CCOCC1)Nc1ccc(Br)cc1	.	.	.	.	-17.0%	i
Cc1cc(N(CCCl)CCCl)ccc1/C=N/N=C(\N)c1cnccn1	?	2.24µM*	?	-16.2	-6.5%	i
O=C(O)c1ccc(-n2nnc3ccccc32)c([N+](=O)[O-])c1	10.6%	12.1%	33.6%	11.0	-2.0%	i
COc1cccc(CC(=O)Nc2c(C(=O)N3CCN(c4ccccc4)CC3)oc3ccccc23)c1	19.6%[46.1 µM]	-9.7%[46.1 µM]	.	-9.7	-24.9%	-29.4%
Cc1ccc(Cl)cc1N(C)C(=O)Cn1ncc2c([nH]c3ccccc32)c1=O	.	.	-16.4%	-69.2*	-2.8%[7.34 µM]	-9.3%[7.34 µM]
O=C(OCc1cc(=O)n2c3c(sc2n1)CCCC3)c1cccc(NC(=O)c2ccccc2F)c1	?	.	.	6.4	-26.4%	-5.1%
CCOc1ccc(CN2C(=O)c3ccccc3Sc3ccc(C(=O)NCc4ccco4)cc32)cc1	?	?	.	28.5	-5.9%	-11.3%
SMILES	LASV entry inh	MARV entry inh	HCV inh	HCMV antiviral	Vaccinia Venus	VACV mCherry inh
CCN(CC)S(=O)(=O)c1ccc(C)c(NC(=S)N2CCN(c3ccccn3)CC2)c1	10µM*	?	22.4µM*	-39.7	-7.0%	i
Fc1ccc(C(CCNCc2cccs2)c2ccco2)cc1 (stereo not drawn)	-1.4%	7.94µM*	-3.5%	-16.4	-11.0%	-14.9%
CC(NNC(=S)N1CCN(c2ccccn2)CC1)c1nccc2ccccc12 (stereo not drawn)	?	?	?	-98.3*	?	?
CC(C)(C)n1nnnc1C(c1cccs1)N(Cc1ccc(Cl)cc1)CC1CCCO1 (stereo not drawn)	?	?	?	-69.6*	?	11.2µM*
COC(=O)c1c(-c2ccc(OC)c(OC)c2)csc1N	6.2%	-0.3%	18.8%	19.1	2.7%	-2.2%
CCOC(=O)C(NC(=O)CCl)(Nc1sc(C)c(CC)c1C#N)C(F)(F)F (stereo not drawn)	?	-41.3%	?	?	?	10µM*
CSc1cc(-c2ccccc2)n(C)c(=O)c1C#N	-8.9%[46.1 µM]	4.4%[46.1 µM]	10µM*	-66.5*	-26.3%	?
